Bioassay records (PubChem BioAssay)
The list is not random: actives were taken first. Their share in the collection is about 2.9%.
LMP1 NFkB inh: Epstein-Barr LMP1 NF-kappaB reporter inhibition; LMP1-induced NF-kappaB luciferase reporter cells, luminescence; inhibition, % at 12.5 µM; actives 0.69% (n = 350,000); AID 504558; in the data active = inhibition above about 41%; inconclusive = no clear call, values can overlap the other calls;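 note: 0% = neutral control wells and 100% = reference inhibitor control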
Shn3 3UTR inh: Schnurri-3 reporter inhibition in Clone20 osteoblasts; Clone20 osteoblast Shn3 3'UTR firefly luciferase, 24 h; inhibition, % at 12.5 µM; actives 0.52% (n = 360,000); AID 588674;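 active = mean inhibition of at least 75% with every replicate also reaching 75%; inconclusive = mean inhibition at least 75% but some replicate below; inactive = mean inhibition below 75%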;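 note: 0% = median of neutral control wells and 100% = pilot-screen positive control compound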
Peg3 prom inh-1: inhibitors of Peg3 promoter; HeLa PEG-Prom luciferase reporter, luminescence, overnight; inhibition, % at 20 µM; actives 1.7% (n = 360,000);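 active = inhibition of at least 50% at 20 µM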
MITF TRPM1 inh: MITF TRPM1 promoter inhibition in SK-MEL-5 cells. SK-MEL-5 TRPM1 promoter luciferase, 24 h. inhibition, % at 12.5 µM. actives 0.83% (n = 330,000). AID 488899;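 active = mean inhibition across replicates of 60% or more, whatever share of single replicates reaches that level; inconclusive = some that reach 60%, reason not given; inactive = mean inhibition across replicates below 60%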
KKLEB tox: counter-screen for CF NF-kB inhibitors: cytotoxicity; KKLEB CF airway cells viability, ATPlite luminescence, overnight; stronger effect = lower value; cells stimulated with P. aeruginosa culture filtrate; activity change (cytotoxicity), % at 5 µM; actives 0.36% (n = 360,000); AID 602141;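 active = corrected activity change at or below -50% at 5 µM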
CF NFkB block: cystic fibrosis NF-kB activation inhibition. KKLEB NF-kB-GFP reporter, PAF-induced, GFP fluorescence overnight. inhibition, % at 5 µM. AID 588850. actives 0.86% (n = 360,000);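 active = at least 50% inhibition at 5 µM, scaled per plate between neutral and stimulator controls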;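 note: PAF is a Pseudomonas aeruginosa culture filtrate used as stimulus; plate controls were PAF-stimulated DMSO wells for no effect and unstimulated DMSO wells for full effect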
Peg3 prom inh-2: Peg3 promoter inhibition confirmation; shares compounds with Peg3 prom inh-1; actives 84% (n = 1,300); inhibition, % at 20 µM; AID 602417; HeLa PEG-Prom luciferase reporter, luminescence, overnight;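 active = at 20 µM dose, 40% or more inhibition averaged across four replicates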
CF NFkB inh conf: CF NF-kB inhibition confirmation, single concentration; actives 64% (n = 1,300); inhibition, % at 5 µM; KKLEB CF airway cells, PAF-induced NF-kB-GFP fluorescence, overnight; shares compounds with CF NFkB block; AID 602472; in the data active = inhibition above about 40%;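 note: stimulus PAF is a Pseudomonas aeruginosa filtrate and not platelet activating factor; plate controls were DMSO wells with stimulus for no effect and unstimulated DMSO wells for full effect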
Active calls of the source: *; ? = inconclusive; · = not tested or not shown.

SMILES	LMP1 NFkB inh	Shn3 3UTR inh	Peg3 prom inh-1	MITF TRPM1 inh	KKLEB tox	CF NFkB block	Peg3 prom inh-2	CF NFkB inh conf
Oc1[nH]c2ccc(Br)cc2c1N=NC(=S)N1CCOCC1	10	97*	76*	99*	0	32	85*	·
Cc1ccc(S(=O)(=O)NC(=O)C2(C)CCN2C(=O)c2cccc(F)c2)cc1 (centres undefined)	·	-7	2	·	11	-10	·	·
O=C(c1ccc2c(Cl)c3c(nc2c1)CCCC3)N1CCN(c2ccc(F)cc2)CC1	-1	-15	35	10	-14	29	·	·
CCOc1ccc(-n2cc(-c3ccccc3)c3c(N4CCOCC4)ncnc32)cc1	15	79	51*	11	-20	91*	60*	95*
O=c1cc(-c2ccc([N+](=O)[O-])cc2)c2ccc(O)cc2o1	14	-13	49	-7	14	53*	·	25
N#CC(C#N)=C1C=CC=CN1/C(=C\c1ccco1)C(=O)c1ccc(-c2ccccc2)cc1	-32	16	110*	73*	-50	83*	·	-51
CCC(=O)O[C@]1(C(=O)CCl)[C@@H](C)C[C@H]2[C@@H]3CCC4=CC(=O)C=C[C@]4(C)[C@@]3(F)[C@@H](O)C[C@@]21C	-1	3	1	-30	17	77*	·	18
CCN(CC)C(=O)C1=C(C)N(CCCN2CCCC2=O)C(=O)C(CC(=O)NCCN2CCOCC2)C1 (centres undefined)	1	-8	3	·	-31	9	·	·
C#CCN(C[C@@H]1[C@@H](OC(=O)NCc2ccco2)[C@@H](OC(=O)NCc2ccco2)Cn2c(=O)ccc(=O)n21)S(=O)(=O)c1ccc(C)cc1	23	-5	95*	·	-21	66*	·	52*
COCCn1c(C)cc(C(=O)COC(=O)c2ccccc2Br)c1C	54*	67	78*	81*	-36	14	69*	·
COCc1cc(=O)[nH]c(SCCS(=O)(=O)c2ccc(Cl)cc2Cl)n1	5	58	46	9	-43	100*	·	-15
Cc1cc(NC(c2cccnc2)c2ccc3cccnc3c2O)no1 (centres undefined)	24	80	73*	57	6	-1	69*	·
COc1cccc(/C=C/C(=O)c2cccc([N+](=O)[O-])c2)c1	6	-9	17	7	1	3	·	·
Cc1ccc2[nH]c(O)c(N=NC(N)=S)c2c1	-6	-19	-16	-11	-1	-20	·	·
O=C(c1ccccc1)C(CCC(CN1CCOCC1)C(=O)c1ccccc1)CN1CCOCC1 (centres undefined)	50*	97*	105*	75*	-41	84*	·	-31
O=C(NC1CCCCC1)C(c1cccnc1)N(C(=O)CCl)c1cccc(Cl)c1 (centres undefined)	19	-7	106*	83*	-63*	54*	99*	·
COc1cc(OC)cc(-c2oc(=O)c3cc(OC)c(OC)cc3c2C#CCCO)c1	1	-1	-4	-2	7	-34	·	·
Cc1cccc(NC(=O)c2nc[nH]c2C(=O)NCCCCNC(=O)c2[nH]cnc2C(=O)Nc2cccc(C)c2)c1	-2	4	78*	-1	-39	56*	37	33
O=C(Cc1coc2cc(O)ccc12)N1CCN(S(=O)(=O)c2ccc(Br)cc2)CC1	1	19	11	7	11	8	·	·
Cc1cc(NC(=O)c2ccccc2)nc2c1c(=O)oc1ccccc12	8	0	15	0	4	-45	·	·
COc1ccc(C(C(=O)NCC2CCCO2)N(Cc2cccs2)C(=O)c2snc(C(N)=O)c2N)cc1 (centres undefined)	-3	-6	51*	10	-28	54*	50*	50*
CCCSc1nnc(CNS(=O)(=O)c2ccc(C)cc2)n1C	-6	10	3	-20	1	-26	·	·
COc1ccccc1C(=O)N1CCN(C(=O)[C@H]2O[C@@H](n3ccc(N)nc3=O)[C@H](O)[C@@H]2O)CC1	·	-6	12	·	-3	-1	·	·
O=C(NC(=S)Nc1ccc(CN2CCOCC2)cc1)c1ccc([N+](=O)[O-])cc1	-1	-1	12	-7	4	-9	·	·
O=C(NCc1nnnn1-c1ccc(Cl)cc1)C(=O)c1c[nH]c2ccccc12	-5	2	10	·	-6	8	·	·
SMILES	LMP1 NFkB inh	Shn3 3UTR inh	Peg3 prom inh-1	MITF TRPM1 inh	KKLEB tox	CF NFkB block	Peg3 prom inh-2	CF NFkB inh conf
O=C(/C=C/c1ccccc1)NC(NC(=S)Nc1ccc(Cl)cc1)C(Cl)(Cl)Cl (centres undefined)	38	?	38	55	-2	2	·	·
Clc1ccccc1Nc1nc(-c2ccncc2)nc2ccccc12	-4	20	-1	-22	0	-10	·	·
CC(C)(C)OC(=O)CC(S(=O)(=O)c1ccccc1)S(=O)(=O)c1ccccc1	-4	59	82*	·	-16	86*	97*	25
CC1CCCCC1NC(=O)CSc1nnc(-c2ccco2)n1N (centres undefined)	-2	-22	-2	·	6	-26	·	·
CCn1c(O)c(/C=C2\C=NN=C2c2ccc(C)cc2)sc1=S	6	-2	13	0	6	-5	·	·
CCN(CC(=O)Nc1ccc(OC)cc1)C(=O)c1ccc2c(c1)NC(=O)CS2	-6	4	3	-16	8	-11	·	·
Cc1ccnc(NC(=O)Cc2ccc(-c3ccccc3)cc2)c1	-335	-435	98*	-46	-17	62*	·	58*
Cc1ccccc1CNC(=O)C1CCCN(c2nnc(C)c3c(C)n(-c4ccccc4)nc23)C1 (centres undefined)	-3	-11	63*	82*	-6	-7	81*	·
O=C1COc2ccc(C(=O)CSc3nc4ccccc4c(=O)n3-c3ccc(Cl)c(Cl)c3)cc2N1	-22	4	76*	35	-48	55*	33	-2
COc1cccc(-c2nnc3n2N=C(C(C)(C)C)CS3)c1	65*	-3	98*	?	-24	94*	75*	98*
COc1ccc(NC(=O)c2cc(-c3cc(F)ccc3OCC3CCCO3)n[nH]2)c(C)c1 (centres undefined)	·	39	19	·	-3	8	·	·
COc1cc(CN(C)c2ccc(S(=O)(=O)N3CCCC3)cn2)ccc1OC(F)F	5	15	8	-8	-13	54*	·	55*
COc1ccc(Cc2nnc(SCc3ccc([N+](=O)[O-])cc3)o2)cc1	13	-2	7	-7	0	65*	·	86*
